According to the supplement of paper PMC7411054:

Key:
Test in all cases: phenotypically active (imaging signature differs from DMSO and reproducible) at any of 0.3-9 uM (binary (1 = active, 0 = inactive)); higher = active
Settings in all cases: treatment time: 24 h
[1] = system: A549-ACTB-RAB5A
Outline: (§1)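 After 24 h at 0.3, 1, 3 or 9 µM, with four wells per treatment, fifteen gene-edited A549, HepG2 and WPMY1 reporter lines carrying BFP, GFP and RFP/FusionRed were imaged live. Each well's live-cell features were expressed relative to solvent control wells. Deviation required ≥3 of 4 wells past the 95th percentile of control Euclidean distances, and reproducibility a median replicate Pearson correlation over the 95th percentile of non-replicates. Phenotypic activity rested on both.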

[2] = system: A549-CANX-COX4
Outline: as §1

[3] = system: A549-GM130-SQSTM1
Outline: as §1

[4] = system: A549-TP53BP1-CLTA
Outline: as §1

[5] = system: A549-TUBA1B-RELA
Outline: as §1

[6] = system: HepG2-ACTB-RAB5A
Outline: as §1

[7] = system: HepG2-CANX-COX4
Outline: as §1

[8] = system: HepG2-GM130-SQSTM1
Outline: as §1

[9] = system: HepG2-TP53BP1-CLTA
Outline: as §1

[10] = system: HepG2-TUBA1B-RELA
Outline: as §1

[11] = system: WPMY1-ACTB-RAB5A
Outline: as §1

[12] = system: WPMY1-CANX-COX4
Outline: as §1

[13] = system: WPMY1-GM130-SQSTM1
Outline: as §1

[14] = system: WPMY1-TP53BP1-CLTA
Outline: as §1

[15] = system: WPMY1-TUBA1B-RELA
Outline: as §1

Measured: phenotypically active

CC(c1cc2ccccc2s1)N(O)C(N)=O (stereo not given) [zileuton]
inactive: [1] 0 | [2] 0 | [3] 0 | [4] 0 | [5] 0 | [6] 0 | [7] 0 | [8] 0 | [9] 0 | [10] 0 | [11] 0 | [12] 0 | [13] 0 | [14] 0 | [15] 0

CC1(C)[C@@H](O)CC[C@]2(C)[C@H]3C(=O)C=C4[C@@H]5C[C@@](C)(C(=O)O)CC[C@]5(C)CC[C@@]4(C)[C@]3(C)CC[C@@H]12 [Glycyrrhetinic Acid]
inactive: [1] 0 | [2] 0 | [3] 0 | [4] 0 | [5] 0 | [6] 0 | [7] 0 | [8] 0 | [9] 0 | [10] 0 | [11] 0 | [12] 0 | [13] 0 | [14] 0 | [15] 0

CO[C@H]1C=CO[C@@]2(C)Oc3c(C)c(O)c4c(O)c(c5c(nc6cc(C)ccn65)c4c3C2=O)NC(=O)C(C)=CC=C[C@H](C)[C@H](O)[C@@H](C)[C@@H](O)[C@@H](C)[C@H](OC(C)=O)[C@@H]1C [Rifaximin]
inactive: [1] 0 | [2] 0 | [3] 0 | [4] 0 | [5] 0 | [6] 0 | [7] 0 | [8] 0 | [9] 0 | [10] 0 | [11] 0 | [12] 0 | [13] 0 | [14] 0 | [15] 0

CN(C)CCOC(c1ccc(Cl)cc1)c1ccccn1 (stereo not given) [carbinoxamine]
inactive: [1] 0 | [2] 0 | [3] 0 | [4] 0 | [5] 0 | [6] 0 | [7] 0 | [8] 0 | [9] 0 | [10] 0 | [11] 0 | [12] 0 | [13] 0 | [14] 0 | [15] 0

C[N+]1(C)CCC(=C(c2ccccc2)c2ccccc2)CC1 [diphemanil]
inactive: [1] 0 | [2] 0 | [3] 0 | [4] 0 | [5] 0 | [6] 0 | [7] 0 | [8] 0 | [9] 0 | [10] 0 | [11] 0 | [12] 0 | [13] 0 | [14] 0 | [15] 0

CCCNC(C)C(=O)Nc1c(C)csc1C(=O)OC (stereo not given) [articaine]
inactive: [1] 0 | [2] 0 | [3] 0 | [4] 0 | [5] 0 | [6] 0 | [7] 0 | [8] 0 | [9] 0 | [10] 0 | [11] 0 | [12] 0 | [13] 0 | [14] 0 | [15] 0

O=C(NCCO)c1cc(C(=O)NCCO)cc(C(=O)NCCO)c1
inactive: [1] 0 | [2] 0 | [3] 0 | [4] 0 | [5] 0 | [6] 0 | [7] 0 | [8] 0 | [9] 0 | [10] 0 | [11] 0 | [12] 0 | [13] 0 | [14] 0 | [15] 0

CN1CC[C@]23c4ccccc4N[C@H]1[C@]21CCN(C)[C@H]3Nc2ccccc21 [Calycanthine]
inactive: [1] 0 | [2] 0 | [3] 0 | [4] 0 | [5] 0 | [6] 0 | [7] 0 | [8] 0 | [9] 0 | [10] 0 | [11] 0 | [12] 0 | [13] 0 | [14] 0 | [15] 0

CN1C(CSCC(F)(F)F)Nc2cc(Cl)c(S(N)(=O)=O)cc2S1(=O)=O (stereo not given) [polythiazide]
inactive: [1] 0 | [2] 0 | [3] 0 | [4] 0 | [5] 0 | [6] 0 | [7] 0 | [8] 0 | [9] 0 | [10] 0 | [11] 0 | [12] 0 | [13] 0 | [14] 0 | [15] 0

CCN(Cc1ccncc1)C(=O)C(CO)c1ccccc1 (stereo not given) [tropicamide]
inactive: [1] 0 | [2] 0 | [3] 0 | [4] 0 | [5] 0 | [6] 0 | [7] 0 | [8] 0 | [9] 0 | [10] 0 | [11] 0 | [12] 0 | [13] 0 | [14] 0 | [15] 0

C=C1C[C@]23C[C@@]1(O)CC[C@H]2[C@@]12C=C[C@H](O)[C@](C)(C(=O)O1)[C@H]2[C@@H]3C(=O)O [Gibberellic acid]
inactive: [1] 0 | [2] 0 | [3] 0 | [4] 0 | [5] 0 | [6] 0 | [7] 0 | [8] 0 | [9] 0 | [10] 0 | [11] 0 | [12] 0 | [13] 0 | [14] 0 | [15] 0

Cc1cnc(C(=O)NCCc2ccc(S(=O)(=O)NC(=O)NC3CCCCC3)cc2)cn1 [glipizide]
inactive: [1] 0 | [2] 0 | [3] 0 | [4] 0 | [5] 0 | [6] 0 | [7] 0 | [8] 0 | [9] 0 | [10] 0 | [11] 0 | [12] 0 | [13] 0 | [14] 0 | [15] 0

CNC[C@H](O)c1ccc(O)c(O)c1 [epinephrine]
inactive: [1] 0 | [2] 0 | [3] 0 | [4] 0 | [5] 0 | [6] 0 | [7] 0 | [8] 0 | [9] 0 | [10] 0 | [11] 0 | [12] 0 | [13] 0 | [14] 0 | [15] 0

NC(=O)c1ncn([C@@H]2O[C@H](CO)[C@@H](O)[C@H]2O)c1N
inactive: [1] 0 | [2] 0 | [3] 0 | [4] 0 | [5] 0 | [6] 0 | [7] 0 | [8] 0 | [9] 0 | [10] 0 | [11] 0 | [12] 0 | [13] 0 | [14] 0 | [15] 0

COC(=O)C1=CO[C@@H](O[C@@H]2O[C@H](CO)[C@@H](O)[C@H](O)[C@H]2O)[C@H]2[C@@H]1C(=O)C[C@@H]2C [Verbenaline]
inactive: [1] 0 | [2] 0 | [3] 0 | [4] 0 | [5] 0 | [6] 0 | [7] 0 | [8] 0 | [9] 0 | [10] 0 | [11] 0 | [12] 0 | [13] 0 | [14] 0 | [15] 0

O=C1NC(=O)C(c2ccccc2)(c2ccccc2)N1 [phenytoin]
inactive: [1] 0 | [2] 0 | [3] 0 | [4] 0 | [5] 0 | [6] 0 | [7] 0 | [8] 0 | [9] 0 | [10] 0 | [11] 0 | [12] 0 | [13] 0 | [14] 0 | [15] 0

NC12CC3CC(CC(C3)C1)C2 [amantadine]
inactive: [1] 0 | [2] 0 | [3] 0 | [4] 0 | [5] 0 | [6] 0 | [7] 0 | [8] 0 | [9] 0 | [10] 0 | [11] 0 | [12] 0 | [13] 0 | [14] 0 | [15] 0

CC(C)c1ccc(NC(=O)Cn2cnc3c2c(=O)n(C)c(=O)n3C)cc1
inactive: [1] 0 | [2] 0 | [3] 0 | [4] 0 | [5] 0 | [6] 0 | [7] 0 | [8] 0 | [9] 0 | [10] 0 | [11] 0 | [12] 0 | [13] 0 | [14] 0 | [15] 0

CN([C@H]1c2cc(OCCCC(F)(F)F)ccc2OC(C)(C)[C@@H]1O)S(C)(=O)=O
inactive: [1] 0 | [2] 0 | [3] 0 | [4] 0 | [5] 0 | [6] 0 | [7] 0 | [8] 0 | [9] 0 | [10] 0 | [11] 0 | [12] 0 | [13] 0 | [14] 0 | [15] 0

COc1cc2c3cc1Oc1cc(ccc1O)C[C@@H]1c4c(cc(OC)c(O)c4Oc4ccc(cc4)C[C@@H]3N(C)CC2)CC[N+]1(C)C [(+)-Tubocurarine chloride]
inactive: [1] 0 | [2] 0 | [3] 0 | [4] 0 | [5] 0 | [6] 0 | [7] 0 | [8] 0 | [9] 0 | [10] 0 | [11] 0 | [12] 0 | [13] 0 | [14] 0 | [15] 0

Cc1occc(=O)c1O [3-hydroxy-2-methyl-4-pyrone]
inactive: [1] 0 | [2] 0 | [3] 0 | [4] 0 | [5] 0 | [6] 0 | [7] 0 | [8] 0 | [9] 0 | [10] 0 | [11] 0 | [12] 0 | [13] 0 | [14] 0 | [15] 0

CC(C(=O)Nc1cccc(/N=C/c2c(O)ccc3ccccc23)c1)c1ccccc1 (stereo not given) [Salermide]
inactive: [1] 0 | [2] 0 | [3] 0 | [4] 0 | [5] 0 | [6] 0 | [7] 0 | [8] 0 | [9] 0 | [10] 0 | [11] 0 | [12] 0 | [13] 0 | [14] 0 | [15] 0

C=C(C)[C@@H]1CC[C@]2(C(=O)O)CC[C@]3(C)[C@H](CC[C@@H]4[C@@]5(C)CC[C@H](O)C(C)(C)[C@@H]5CC[C@]43C)[C@@H]12 [betulinic-acid]
inactive: [1] 0 | [2] 0 | [3] 0 | [4] 0 | [5] 0 | [6] 0 | [7] 0 | [8] 0 | [9] 0 | [10] 0 | [11] 0 | [12] 0 | [13] 0 | [14] 0 | [15] 0
